The sample as a whole holds a higher share of hits than the screen did.
mHTT CaM bind: mHTT-calmodulin interaction abrogation. actives 3.6% (n = 190,000). P42858. AlphaScreen His-mHTT/GST-CaM binding, luminescence. inhibition, % at 15 µM;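 note: 0% = both proteins with DMSO and 100% = one protein alone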
Pf apPOL inh: Pf-apPOL DNA polymerase inhibition | Recombinant Pf-apPOL, molecular beacon fluorescence, 1.5 h | inhibition, % at 10 µM | actives 0.25% (n = 210,000)
Numbers without * were called inactive; · = no result shown. Cut-off read from the data, not from the text of the source: active = inhibition above about 50%; inactive = the rest.

SMILES	mHTT CaM bind	Pf apPOL inh
CC(=O)N1CCCC2(C1)Nc1ccccc1NC2=NCc1ccccc1 (configuration not stated)	72*	1
COc1cc(OC)cc(C(=O)N2CCc3nc4cc[nH]n4c(=O)c3C2)c1	-3	-3
CCOc1ccc(/C=C2/C(=O)ON=C2C)cc1Cl	67*	6
Cc1ccccc1-n1nc2c(c1NC(=O)c1ccccc1F)CSC2	49	-4
Oc1ccc2nc(N3CCCC3)sc2c1	-12	7
CC(C)C1C(=O)N(Cc2cn(Cc3ccco3)nn2)CCS(=O)(=O)N1Cc1ccc(-c2ccccc2)cc1 (configuration not stated)	73*	-1
COc1ccccc1N1C(=O)S/C(=C\c2ccc(O)cc2)C1=O	19	-6
O=C1N(c2ccc(F)cc2)c2ncccc2S(=O)(=O)N1Cc1cccc(F)c1	-20	-3
COc1cccc(-c2nn(CC(=O)N3CCc4ccccc43)c(=O)c3nc(C)sc23)c1	-2	-5
O=C(Nc1cccc(F)c1)N1CCC2(CC1)Nc1cc(F)ccc1-n1cccc12	87*	-1
Cc1nc2c(C(=O)NCc3ccc(F)cc3)cnn2c(C)c1Cc1ccc(F)cc1	51*	-8
CC1CCN(S(=O)(=O)c2ccc(C(=O)Nc3nc(-c4ccccn4)cs3)cc2)CC1	98*	-3
O=C(CN1CCc2ccccc2C1C(=O)N1CCCCC1)NCc1ccc(Cl)cc1 (configuration not stated)	18	0
c1ccc(-c2noc(-c3ccco3)n2)nc1	4	-12
COc1cccc(-c2nnc3n2N=C(c2ccc(O)c(O)c2)CS3)c1	52*	-3
COc1ccc(-c2nc3cccnc3n2C2CCN(C(=O)NCc3ccc(C)cc3)C2)cc1 (configuration not stated)	42	-9
CCCCC(=O)Nc1c2c(nn1-c1ccccc1C)CS(=O)(=O)C2	3	72*
CCN1c2cc(C)ccc2-n2cccc2C12CCN(C(=O)Nc1ccccc1F)CC2	31	-3
COc1ccc(C2=NN(C(=O)CN3CCOCC3)C(c3ccc(C)cc3C)C2)cc1 (configuration not stated)	50	-4
COc1ccc(Cl)cc1NC(=O)CSc1nnc(-c2c[nH]c3ccccc23)n1C	55*	-12
CC(C)n1c(CC2CCN(C(=O)c3cc(-c4cccs4)[nH]n3)C2)nc2cccnc21 (configuration not stated)	19	-3
COc1ccc(C2Cn3nnc(C(=O)N4CCC5(CC4)OCCO5)c3CO2)cc1 (configuration not stated)	-2	-6
O=C(Nc1ccc(S(=O)(=O)Nc2nccs2)cc1)c1cc(Cl)sc1Cl	40	-8
C=C(C)COc1ccc2oc(C(C)(C)C)c(C(=O)O)c2c1	-3	-5
CN1c2ccc(F)cc2C(=O)NC12CCN(C(=O)Nc1ccccc1F)CC2	-6	-1
SMILES	mHTT CaM bind	Pf apPOL inh
Cc1ccccc1N1CCN(C(=O)C2CCc3sc(C(=O)N(C)C)cc3C2)CC1 (configuration not stated)	5	-3
O=C(Nc1ccccc1F)N1CCC(CCOc2cccnc2)CC1	-1	-3
CCn1cc(CC(=O)N2CCN(c3ccccc3)CC2)c2cccnc21	13	-5
CCSc1ccccc1C(=O)Nc1ccc(CC(=O)N(C)C)cc1	-8	-7
CC(C)c1ccc2oc(-c3cc(N)ccc3O)nc2c1	62*	-7
CCOc1ccc(S(=O)(=O)Nc2ccc3c(c2)CC(=O)N3)cc1F	-11	-4
Cc1ccc(C)c(NC(=O)C2CCCN(C(=O)c3ccccc3F)C2)c1 (configuration not stated)	28	6
CCCn1cc2c3c(cccc31)CN(C(=O)c1ccccc1F)CC2	51*	-10
Cn1cccc(C(=O)Nc2ccc(N3CCCS3(=O)=O)cc2)c1=O	-10	-3
COc1ccc(C=C2Oc3c(ccc4c3CN(Cc3ccccn3)CO4)C2=O)cc1OC	-1	-18
Cc1nc(-c2nnc(NC(=O)CCSc3ccccc3)o2)cs1	12	8
CC(=O)NC(c1cccc([N+](=O)[O-])c1)c1ccc2cccnc2c1O (configuration not stated)	100*	1
Cc1nnsc1-c1nc(CSc2ccccn2)no1	·	-8
Cc1ccc(Cl)cc1NS(=O)(=O)c1ccc2nc(-c3ccccc3)[nH]c2c1	3	2
COc1cc(/C=C2\C(=O)Nc3ccc(Br)cc32)cc(Br)c1O	100*	-6
O=S(=O)(O)c1cccc2cccnc12	0	-1
O=C1C(=O)N(Cc2cccc(Cl)c2)c2ccccc21	93*	-6
COc1ccc(NC(=O)N2CC(C)Oc3ccc(C)cc32)cc1OC (configuration not stated)	-1	-6
O=C(NCCn1nc(-c2ccccc2)ccc1=O)c1ccc(-n2cccc2)cc1	63*	-6
CCCCn1cnc2c(-c3ccc(OC)cc3)csc2c1=O	-38	-6
O=C(c1cccs1)N1CCCC(c2ccnc(Nc3cccc(F)c3)n2)C1 (configuration not stated)	93*	-1
COc1ccc(-c2csc3c(=O)n(Cc4ccccc4C)cnc23)cc1OC	10	-1
CC(C(=O)NC1CC1)C1CCN(S(=O)(=O)c2ccc(Br)s2)CC1 (configuration not stated)	-9	-3
Cc1nc(C2CCCN(Cc3cccc4[nH]ccc34)C2)n[nH]1 (configuration not stated)	18	-7
O=C1N=C(N2CCCCC2)S/C1=C/C1=Cc2ccccc2OC1	66*	-7
SMILES	mHTT CaM bind	Pf apPOL inh
CC1=NOC(=O)/C1=C/c1ccc(-c2ccc3c(c2)COC3=O)o1	-1	-5
CC1(C)CC(=O)C2=C(C1)OC(N)=C(C#N)C2c1ccc(Br)cc1 (configuration not stated)	4	-5
COc1cccc2cc(C(N)=O)c(=Nc3cccc(C(N)=O)c3)oc12	6	-2
Cc1cc(/C=C2\NC(=O)NC2=O)c(C)n1-c1cccc(I)c1	91*	1
O=C(O)CSc1nnc(-c2ccc(Cl)cc2)n1-c1ccccc1	-9	-1
O=C(c1ccccc1Cl)c1coc2ccc(Cl)cc2c1=O	98*	1
COc1cc(O)c(C(CCN2CCOCC2)c2ccc(N(C)C)cc2)c(OC)c1 (configuration not stated)	58*	-7
Cc1nc2nc(SCC(=O)NCc3ccccc3)nn2c(C)c1Cc1ccccc1	31	-13
Cc1cccc(N2CCN(C(=O)c3c(C)sc4ccn(C)c(=O)c34)CC2)c1	36	2
CCOC(=O)C1=C(C)NC2=C(C(=O)c3ccccc32)C1c1ccc([N+](=O)[O-])cc1 (configuration not stated)	·	-8
CCn1ccc2c(cc(C(=O)Nc3ccc(C)cc3C)n2C)c1=O	1	-5
Oc1ccc(/C=C/c2ccc3cccc(O)c3n2)cc1Br	62*	4
Cc1ccc(NC(=O)CN2C(=O)C(c3ccc(F)cc3)=NC23CCCC3)cc1C	-9	-4
CC(C)c1ccc(S(=O)(=O)N=C2C=CC(=O)c3ccccc32)cc1	67*	11
Cc1ccc(NC(=O)c2cc3c(CO)cnc(C)c3oc2=Nc2cccc(Cl)c2)cc1	1	-4
O=C(NC1CC(=O)N(c2cccc(F)c2)C1)N1CCC(O)CC1 (configuration not stated)	-2	1
